Of roughly 21,000 targets only a part is listed; those with the largest changes were picked by preference.
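Note: competitive profiling in live THP-1 cells: cysteine peptides tagged with an iodoacetamide desthiobiotin (IA-DTB) probe, intensity after compound treatment relative to DMSO-treated cells.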

UniProt Q9BXW7, sequence (Q9BXW7 whole entry): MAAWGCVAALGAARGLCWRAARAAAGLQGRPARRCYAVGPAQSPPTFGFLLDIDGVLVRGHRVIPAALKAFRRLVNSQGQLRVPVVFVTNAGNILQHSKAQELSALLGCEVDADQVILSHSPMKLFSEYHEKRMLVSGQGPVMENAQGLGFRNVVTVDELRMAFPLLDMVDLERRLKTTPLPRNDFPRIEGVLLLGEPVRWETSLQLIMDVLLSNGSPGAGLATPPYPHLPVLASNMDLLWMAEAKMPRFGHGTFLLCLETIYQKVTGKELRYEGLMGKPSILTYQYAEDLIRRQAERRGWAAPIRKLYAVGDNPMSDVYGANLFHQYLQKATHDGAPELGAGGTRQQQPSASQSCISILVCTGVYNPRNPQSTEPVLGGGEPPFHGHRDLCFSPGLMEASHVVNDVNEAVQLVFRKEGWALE
UniProt Q13439, sequence (Q13439 whole entry, looked up): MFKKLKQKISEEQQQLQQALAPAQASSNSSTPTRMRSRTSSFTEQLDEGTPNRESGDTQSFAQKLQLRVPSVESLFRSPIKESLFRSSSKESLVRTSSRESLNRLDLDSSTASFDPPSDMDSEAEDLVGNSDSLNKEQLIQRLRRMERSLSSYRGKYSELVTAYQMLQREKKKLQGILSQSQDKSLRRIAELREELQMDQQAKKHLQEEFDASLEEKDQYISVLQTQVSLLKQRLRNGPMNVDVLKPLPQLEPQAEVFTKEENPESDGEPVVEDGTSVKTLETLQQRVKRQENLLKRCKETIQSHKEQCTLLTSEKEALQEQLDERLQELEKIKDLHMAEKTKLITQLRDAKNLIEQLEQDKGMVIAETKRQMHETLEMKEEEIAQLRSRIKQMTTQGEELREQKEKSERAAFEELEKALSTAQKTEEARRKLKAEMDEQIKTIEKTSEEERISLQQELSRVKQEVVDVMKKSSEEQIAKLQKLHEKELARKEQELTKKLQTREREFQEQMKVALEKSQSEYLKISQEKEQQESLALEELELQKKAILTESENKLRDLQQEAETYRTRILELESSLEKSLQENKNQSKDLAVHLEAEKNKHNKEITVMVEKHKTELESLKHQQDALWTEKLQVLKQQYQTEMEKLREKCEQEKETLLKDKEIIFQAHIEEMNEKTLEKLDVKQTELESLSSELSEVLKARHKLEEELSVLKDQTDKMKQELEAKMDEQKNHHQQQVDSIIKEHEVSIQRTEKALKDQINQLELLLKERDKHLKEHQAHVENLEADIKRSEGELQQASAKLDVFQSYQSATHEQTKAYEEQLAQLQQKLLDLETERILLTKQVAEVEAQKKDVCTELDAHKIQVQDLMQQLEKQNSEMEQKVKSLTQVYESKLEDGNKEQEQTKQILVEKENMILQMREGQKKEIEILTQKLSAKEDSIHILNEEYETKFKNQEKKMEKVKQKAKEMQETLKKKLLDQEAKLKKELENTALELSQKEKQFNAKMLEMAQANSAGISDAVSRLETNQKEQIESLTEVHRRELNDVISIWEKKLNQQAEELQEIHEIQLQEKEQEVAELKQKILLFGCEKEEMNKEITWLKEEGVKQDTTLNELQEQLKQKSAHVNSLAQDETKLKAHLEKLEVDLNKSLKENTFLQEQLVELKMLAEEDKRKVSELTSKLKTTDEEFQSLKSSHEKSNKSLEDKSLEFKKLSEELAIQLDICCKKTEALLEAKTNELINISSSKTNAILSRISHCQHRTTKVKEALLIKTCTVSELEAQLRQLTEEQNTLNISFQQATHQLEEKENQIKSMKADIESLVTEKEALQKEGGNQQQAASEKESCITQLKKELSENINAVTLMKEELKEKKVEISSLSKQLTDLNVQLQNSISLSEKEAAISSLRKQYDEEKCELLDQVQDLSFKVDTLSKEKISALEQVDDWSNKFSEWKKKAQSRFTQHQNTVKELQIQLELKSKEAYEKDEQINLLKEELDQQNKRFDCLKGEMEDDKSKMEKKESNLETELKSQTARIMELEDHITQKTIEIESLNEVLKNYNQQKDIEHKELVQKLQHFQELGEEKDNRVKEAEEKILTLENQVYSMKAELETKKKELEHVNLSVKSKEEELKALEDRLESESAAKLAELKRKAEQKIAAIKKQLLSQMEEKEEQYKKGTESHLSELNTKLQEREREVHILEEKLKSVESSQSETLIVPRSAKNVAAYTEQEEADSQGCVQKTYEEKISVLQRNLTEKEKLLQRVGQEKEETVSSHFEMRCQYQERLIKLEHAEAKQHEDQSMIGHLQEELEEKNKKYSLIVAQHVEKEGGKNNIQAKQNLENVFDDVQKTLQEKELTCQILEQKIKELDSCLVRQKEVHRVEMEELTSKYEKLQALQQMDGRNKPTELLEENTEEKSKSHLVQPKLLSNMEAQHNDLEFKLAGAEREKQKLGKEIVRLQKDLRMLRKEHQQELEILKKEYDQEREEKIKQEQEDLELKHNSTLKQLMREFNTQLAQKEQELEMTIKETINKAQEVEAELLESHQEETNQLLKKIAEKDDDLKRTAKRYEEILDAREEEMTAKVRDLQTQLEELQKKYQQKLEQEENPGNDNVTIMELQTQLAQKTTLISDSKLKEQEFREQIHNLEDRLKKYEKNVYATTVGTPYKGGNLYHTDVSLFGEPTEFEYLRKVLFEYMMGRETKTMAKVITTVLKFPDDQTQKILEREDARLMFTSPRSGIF
UniProt Q14318, sequence (Q14318 whole entry, looked up): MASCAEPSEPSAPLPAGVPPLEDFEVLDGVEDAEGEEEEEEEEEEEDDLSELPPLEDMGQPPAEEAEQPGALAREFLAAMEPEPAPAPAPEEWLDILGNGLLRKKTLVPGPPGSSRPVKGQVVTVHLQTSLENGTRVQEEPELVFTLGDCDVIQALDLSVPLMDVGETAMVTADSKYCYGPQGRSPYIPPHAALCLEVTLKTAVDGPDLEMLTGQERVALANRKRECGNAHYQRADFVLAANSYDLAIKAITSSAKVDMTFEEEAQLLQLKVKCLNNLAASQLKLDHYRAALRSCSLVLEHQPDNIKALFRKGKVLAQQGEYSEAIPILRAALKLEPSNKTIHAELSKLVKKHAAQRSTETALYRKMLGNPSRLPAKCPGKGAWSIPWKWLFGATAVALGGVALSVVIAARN
UniProt Q969S9, sequence (Q969S9 whole entry, looked up): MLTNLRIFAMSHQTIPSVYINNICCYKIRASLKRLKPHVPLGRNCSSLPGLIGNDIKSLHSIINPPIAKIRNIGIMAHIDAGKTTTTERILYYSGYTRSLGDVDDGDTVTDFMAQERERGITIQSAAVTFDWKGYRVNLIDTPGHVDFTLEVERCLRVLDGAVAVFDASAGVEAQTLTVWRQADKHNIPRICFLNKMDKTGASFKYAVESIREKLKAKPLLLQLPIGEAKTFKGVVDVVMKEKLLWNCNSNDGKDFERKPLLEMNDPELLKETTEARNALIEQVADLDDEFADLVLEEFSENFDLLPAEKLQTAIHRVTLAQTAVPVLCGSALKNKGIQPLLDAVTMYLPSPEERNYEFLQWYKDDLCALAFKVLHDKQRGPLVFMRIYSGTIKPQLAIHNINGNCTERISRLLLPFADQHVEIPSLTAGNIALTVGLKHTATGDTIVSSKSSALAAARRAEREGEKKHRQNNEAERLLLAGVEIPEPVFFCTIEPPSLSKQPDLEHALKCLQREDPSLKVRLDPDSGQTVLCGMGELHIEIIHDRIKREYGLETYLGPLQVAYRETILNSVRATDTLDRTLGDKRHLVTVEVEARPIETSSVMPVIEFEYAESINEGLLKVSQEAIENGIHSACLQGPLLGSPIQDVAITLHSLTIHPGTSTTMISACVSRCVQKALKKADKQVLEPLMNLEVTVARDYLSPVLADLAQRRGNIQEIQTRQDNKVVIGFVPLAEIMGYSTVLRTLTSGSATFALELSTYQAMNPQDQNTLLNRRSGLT
UniProt O43292, sequence (O43292 whole entry): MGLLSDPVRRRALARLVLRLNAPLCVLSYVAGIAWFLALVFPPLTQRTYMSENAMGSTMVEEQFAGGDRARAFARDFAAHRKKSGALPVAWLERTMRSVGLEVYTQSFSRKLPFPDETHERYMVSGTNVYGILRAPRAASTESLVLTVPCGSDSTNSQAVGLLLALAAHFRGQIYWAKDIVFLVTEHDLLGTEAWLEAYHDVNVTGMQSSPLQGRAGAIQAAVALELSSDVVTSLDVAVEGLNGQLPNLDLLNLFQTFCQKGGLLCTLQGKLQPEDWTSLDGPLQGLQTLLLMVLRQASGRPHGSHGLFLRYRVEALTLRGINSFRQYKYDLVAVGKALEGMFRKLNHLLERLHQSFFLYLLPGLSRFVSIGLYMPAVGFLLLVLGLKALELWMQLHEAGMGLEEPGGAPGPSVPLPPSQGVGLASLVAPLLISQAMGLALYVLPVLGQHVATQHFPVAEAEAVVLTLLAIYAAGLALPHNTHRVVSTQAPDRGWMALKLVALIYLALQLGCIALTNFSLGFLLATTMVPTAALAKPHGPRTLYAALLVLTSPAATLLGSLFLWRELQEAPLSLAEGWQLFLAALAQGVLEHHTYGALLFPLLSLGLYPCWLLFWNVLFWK
UniProt Q969Y2, sequence (Q969Y2 whole entry, looked up): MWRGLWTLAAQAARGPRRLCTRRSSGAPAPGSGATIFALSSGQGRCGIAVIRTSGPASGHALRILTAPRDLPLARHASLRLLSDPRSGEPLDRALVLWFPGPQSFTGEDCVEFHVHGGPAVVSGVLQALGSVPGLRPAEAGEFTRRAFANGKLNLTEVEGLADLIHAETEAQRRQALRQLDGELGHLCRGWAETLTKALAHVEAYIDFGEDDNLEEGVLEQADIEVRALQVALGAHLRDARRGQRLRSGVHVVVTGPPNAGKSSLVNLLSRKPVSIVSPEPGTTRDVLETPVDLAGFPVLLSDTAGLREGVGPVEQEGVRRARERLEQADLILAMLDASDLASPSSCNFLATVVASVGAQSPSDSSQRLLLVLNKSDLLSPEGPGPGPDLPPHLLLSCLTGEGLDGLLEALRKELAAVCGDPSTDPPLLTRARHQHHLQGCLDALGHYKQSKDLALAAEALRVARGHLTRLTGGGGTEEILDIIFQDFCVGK

Compound in the first assay: Cc1cc(ccc1-c1ccccc1)C(=O)N1CCCN(CC1)C(=O)CCl [compound 10]
Put plainly: probe-labelled cysteine peptide fold change vs DMSO (competition) (log2 fold change); higher = less target engagement (more negative = stronger competition). To be noted: 10 µM; THP-1; incubation time: 4 h.
Turning to “GFM2_Q969S9_248_LLWNCNSNDGK (UniProt Q969S9)”, the “probe-labelled cysteine peptide fold change” value is -0.353. Turning to “GTPBP3_Q969Y2_188_QLDGELGHLCR (UniProt Q969Y2)”, the “probe-labelled cysteine peptide fold change” value was -0.0966. With “GOLGA2_Q08379_984_ERPGLGSNPCIPFFYR (UniProt Q08379)”, the “probe-labelled cysteine peptide fold change” value was -0.149.

For “GOLGA3_Q08378_769_LGELQGEAASREDTICLLQNEK (UniProt Q08378)”, the “probe-labelled cysteine peptide fold change” value was -0.084.

With “GATM_P50440_131_KAVAEIEEMCNILK (UniProt P50440)”, the “probe-labelled cysteine peptide fold change” value is -0.0751. Same read-out and setting: to “FLAD1_Q8NFF5_338_LTLDSEEEGPLEECLAYLTAR (UniProt Q8NFF5)” belongs -0.0485; to “FKBP8_Q14318_274_CLNNLAASQLK (UniProt Q14318)”, 0.0653. For “HDHD5_Q9BXW7_392_DLCFSPGLMEASHVVNDVNEAVQLVFRK (UniProt Q9BXW7)”, the “probe-labelled cysteine peptide fold change” value is -0.183.

For “GOLGA4_Q13439_1085_ILLFGCEK (UniProt Q13439)”, the “probe-labelled cysteine peptide fold change” value is -0.11. “FLCN_Q8NFG4_215_VFEAEQFGCPQR (UniProt Q8NFG4)”: the “probe-labelled cysteine peptide fold change” value is -0.0204. Regarding “GPAA1_O43292_266_GGLLCTLQGK (UniProt O43292)”, the “probe-labelled cysteine peptide fold change” value was -0.168.

Staying with this assay, now noted: 50 µM; THP-1; incubation time: 4 h.
“GTF3C5_Q9Y5Q8_75_DPYCHPVCANR (UniProt Q9Y5Q8)”: the “probe-labelled cysteine peptide fold change” value worked out at 0.621. On to “FHL1_Q13642_150_GEDFYCVTCHETK (UniProt Q13642)”, for which the “probe-labelled cysteine peptide fold change” value was -0.0472. For the target “GABPA_Q06546_69_LQCSLDAHEICLQDIQLDPER (UniProt Q06546)”, the “probe-labelled cysteine peptide fold change” value is -0.0571. Consider “GALNT7_Q86SF2_545_GFETAYCIDSMGK (UniProt Q86SF2)”, for which the “probe-labelled cysteine peptide fold change” value turned out to be 0.095.

Consider “HEATR5A_Q86XA9_1635_QIICAAQEHVK (UniProt Q86XA9)”, for which the “probe-labelled cysteine peptide fold change” value worked out at 0.171.

Turning to “FRMD8_Q9BZ67_206_LDSFLPAHLCK (UniProt Q9BZ67)”, the “probe-labelled cysteine peptide fold change” value was -0.347.

Regarding “GCLM_P48507_35+46_CPSTHSEELHDCIQK (UniProt P48507)”, the “probe-labelled cysteine peptide fold change” value was -0.843. With “HERC2_O95714_1201_ERDDHEELAWPGIMESFFTGQNCR (UniProt O95714)”, the “probe-labelled cysteine peptide fold change” value is -0.244. Consider “GATD1_Q8NB37_94_YHALLIPSCPGALTDLASSGSLAR (UniProt Q8NB37)”, for which the “probe-labelled cysteine peptide fold change” value is -0.00276. As to “HDAC8_Q9BY41_153_KDEASGFCYLNDAVLGILR (UniProt Q9BY41)”, the “probe-labelled cysteine peptide fold change” value turned out to be 0.0564. “GEMIN5_Q8TEQ6_1421_NEPEVEAEQPLCSSQSQCK (UniProt Q8TEQ6)”: the “probe-labelled cysteine peptide fold change” value is -0.124.

As to “GPD1L_Q8N335_216_NIVAVGAGFCDGLR (UniProt Q8N335)”, the “probe-labelled cysteine peptide fold change” value worked out at 0.115. The same measure, in the same setting: to “HGS_O14964_212_VCEPCYEQLNR (UniProt O14964)” belongs -0.13; to “GPX1_P07203_78_GLVVLGFPCNQFGHQENAKNEEILNSLK (UniProt P07203)”, -1.3; to “GTF2I_P78347_475_MVDQLFCK (UniProt P78347)”, 0.51. Still for that read-out and setting: to “FGR_P09769_415_LIKDDEYNPCQGSK (UniProt P09769)” belongs -0.205. Take “GFM2_Q969S9_248_LLWNCNSNDGK (UniProt Q969S9)”: the “probe-labelled cysteine peptide fold change” value was -0.937. On to “GTPBP3_Q969Y2_188_QLDGELGHLCR (UniProt Q969Y2)”, for which the “probe-labelled cysteine peptide fold change” value was -0.00935. Same read-out and setting: the same measure for “GOLGA2_Q08379_984_ERPGLGSNPCIPFFYR (UniProt Q08379)”: -0.0471.

As to “GOLGA3_Q08378_769_LGELQGEAASREDTICLLQNEK (UniProt Q08378)”, the “probe-labelled cysteine peptide fold change” value was -0.193. “GATM_P50440_131_KAVAEIEEMCNILK (UniProt P50440)”: the “probe-labelled cysteine peptide fold change” value was -0.22. “FLAD1_Q8NFF5_338_LTLDSEEEGPLEECLAYLTAR (UniProt Q8NFF5)”: the “probe-labelled cysteine peptide fold change” value was 0.177.

“FKBP8_Q14318_274_CLNNLAASQLK (UniProt Q14318)”: the “probe-labelled cysteine peptide fold change” value was -0.0462. As for “HDHD5_Q9BXW7_392_DLCFSPGLMEASHVVNDVNEAVQLVFRK (UniProt Q9BXW7)”, the “probe-labelled cysteine peptide fold change” value was -1.22.

Regarding “GOLGA4_Q13439_1085_ILLFGCEK (UniProt Q13439)”, the “probe-labelled cysteine peptide fold change” value was determined as 0.095.

For the target “FLCN_Q8NFG4_215_VFEAEQFGCPQR (UniProt Q8NFG4)”, the “probe-labelled cysteine peptide fold change” value was -0.54. On the same count and under the same terms, the same measure for “GPAA1_O43292_266_GGLLCTLQGK (UniProt O43292)”: -0.0244.

The values are drawn from the supplement of paper PMC12067093, “Discovery and optimisation of a covalent ligand for TRIM25 and its application to targeted protein ubiquitination” (Chemical Science, 2025).
